Assay results taken from PubChem BioAssay AID1159580 (chemical genetic matrix, 2015).
The campaign covered roughly 5,500 compounds. About 2,000 (36%) were called active. Another 18% or so got no clear call; they are omitted. Cut-off read from the data, not from the text of the source: active = normalized growth mostly below about 0.91 (no sharp cut-off); inconclusive = no clear call, values can overlap the other calls; inactive = mostly above about 0.92. The list shows a part of the results.

Assay: chemical genetic growth profiling, strain panel (AID 1159580);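 note: tested at 20 µM; growth read once vehicle control cultures reached saturation at 30 °C; 1 = growth at the plate median or of vehicle wells; lower values mean less growth of the strain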
Settings: S. cerevisiae deletion strains, growth OD

Measured: normalized growth

CC(C)=CCOc1c2occc2cc2ccc(=O)oc12
inactive: locus YJR066W, strain TOR1, active compounds read low 0.891 | locus YLL026W, active compounds read low 0.931 | locus YLR113W, strain HOG1, active compounds read low 1.02 | locus YLR357W, strain rsc2, active compounds read low 0.871 | locus YMR231W, strain pep5, active compounds read low 0.936 | locus YNL183C, strain NPR1, active compounds read low 0.912 | locus YNL209W, strain ssb2, active compounds read low 0.936 | locus YNL248C, strain rpa49, active compounds read low 0.936 | locus YOL012C, strain htz1 0.448 | locus YOR061W, strain CKA2, active compounds read low 0.917 | locus YOR070C, strain gyp1, active compounds read low 0.93 | locus YOR080W, strain dia2, active compounds read low 0.921 | locus YOR106W, strain vam3, active compounds read low 0.881 | locus YOR231W, strain MKK1, active compounds read low 0.955 | locus YOR265W, strain rbl2, active compounds read low 0.93 | locus YPL106C, strain sse1, active compounds read low 0.941 | locus YPL256C, strain CLN2, active compounds read low 0.969
active: locus YKL009W, strain mrt4, active compounds read low 0.844 | locus YKL068W, active compounds read low 0.898 | locus YKL085W, strain MDH1 (second series), active compounds read low 0.898 | locus YKL085W, strain MDH1, active compounds read low 0.898 | locus YKL160W, strain elf1, active compounds read low 0.898 | locus YKL190W, strain CNB1, active compounds read low 0.854 | locus YKR001C, strain vps1, active compounds read low 0.599 | locus YKR026C, strain gcn3, active compounds read low 0.905 | locus YKR091W, strain srl3, active compounds read low 0.929 | locus YLL001W, strain dnm1, active compounds read low 0.862 | locus YLL041C, strain sdh2, active compounds read low 0.919 | locus YLR027C, strain aat2, active compounds read low 0.893 | locus YLR039C, strain RIC1, active compounds read low 0.429 | locus YLR058C, strain SHM2, active compounds read low 0.748 | locus YLR102C, strain apc9, active compounds read low 0.843 | locus YLR221C, strain rsa3, active compounds read low 0.821 | locus YLR258W, strain gsy2, active compounds read low 0.908 | locus YLR262C, strain YPT6 (second series), active compounds read low 0.749 | locus YLR262C, strain YPT6, active compounds read low 0.448 | locus YLR268W, strain sec22, active compounds read low 0.695 | locus YLR320W, strain mms22, active compounds read low 0.652 | locus YLR330W, strain CHS5, active compounds read low 0.507 | locus YLR342W, strain FKS1 (second series), active compounds read low 0.416 | locus YLR342W, strain FKS1, active compounds read low 0.86 | locus YLR370C, strain arc18, active compounds read low 0.906 | locus YLR371W, strain rom2, active compounds read low 0.582 | locus YLR384C, strain iki3, active compounds read low 0.9 | locus YLR418C, strain cdc73, active compounds read low 0.28 | locus YML016C, strain PPZ1, active compounds read low 0.875 | locus YML032C, strain rad52, active compounds read low 0.676 | locus YML120C, strain ndi1, active compounds read low 0.875 | locus YML124C, strain tub3, active compounds read low 0.827 | locus YMR058W, strain fet3, active compounds read low 0.886 | locus YMR078C, strain ctf18, active compounds read low 0.781 | locus YMR125W, strain sto1, active compounds read low 0.826 | locus YMR129W, active compounds read low 0.921 | locus YMR205C, strain PFK2, active compounds read low 0.817 | locus YMR223W, strain ubp8, active compounds read low 0.736 | locus YMR307W, strain GAS1, active compounds read low 0.443 | locus YNL067W, strain RPL9B, active compounds read low 0.764 | locus YNL071W, strain lat1, active compounds read low 0.573 | locus YNL153C, strain GIM3, active compounds read low 0.73 | locus YNL233W, strain BNI4, active compounds read low 0.517 | locus YNL250W, strain rad50, active compounds read low 0.884 | locus YNL271C, strain bni1, active compounds read low 0.849 | locus YNL298W, strain CLA4, active compounds read low 0.823 | locus YNL307C, strain MCK1, active compounds read low 0.222 | locus YNL322C, strain KRE1 (second series), active compounds read low 0.904 | locus YNR049C, strain mso1, active compounds read low 0.914 | locus YNR052C, strain pop2, active compounds read low 0.877 | locus YOL006C, strain TOP1, active compounds read low 0.373 | locus YOL147C, strain pex11, active compounds read low 0.551 | locus YOR001W, strain rrp6, active compounds read low 0.89 | locus YOR069W, strain VPS5, active compounds read low 0.783 | locus YOR083W, strain WHI5, active compounds read low 0.86 | locus YOR136W, strain idh2, active compounds read low 0.851 | locus YOR144C, strain elg1, active compounds read low 0.717 | locus YOR184W, strain ser1, active compounds read low 0.459 | locus YOR270C, strain vph1, active compounds read low 0.592 | locus YOR290C, strain snf2, active compounds read low 0.787 | locus YOR316C, strain cot1, active compounds read low 0.86 | locus YPL051W, strain arl3, active compounds read low 0.908 | locus YPL055C, strain LGE1, active compounds read low 0.657 | locus YPL078C, strain atp4, active compounds read low 0.843 | locus YPL240C, strain hsp82, active compounds read low 0.912 | locus YPR119W, strain clb2, active compounds read low 0.837 | locus YPR141C, strain kar3, active compounds read low 0.869 | locus YPR163C, strain tif3, active compounds read low 0.34 | locus YPR167C, strain met16, active compounds read low 0.782 | strain wtn01, active compounds read low 0.708
